PRMT1 FP inh: PRMT1 methyltransferase inhibitors, primary screen, biochemical, fluorescence polarization | Protein arginine N-methyltransferase 1 (Homo sapiens), Q99873 | recombinant PRMT1, activity-based probe fluorescence polarization | AID 652257, 2013 | inhibition, % at 2.79 µM | 370,000 tested, 1.3% active;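 active means inhibition above about 21% made by adding two undisclosed values, limit read from the data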
Target sequence (Q99873 whole entry, looked up): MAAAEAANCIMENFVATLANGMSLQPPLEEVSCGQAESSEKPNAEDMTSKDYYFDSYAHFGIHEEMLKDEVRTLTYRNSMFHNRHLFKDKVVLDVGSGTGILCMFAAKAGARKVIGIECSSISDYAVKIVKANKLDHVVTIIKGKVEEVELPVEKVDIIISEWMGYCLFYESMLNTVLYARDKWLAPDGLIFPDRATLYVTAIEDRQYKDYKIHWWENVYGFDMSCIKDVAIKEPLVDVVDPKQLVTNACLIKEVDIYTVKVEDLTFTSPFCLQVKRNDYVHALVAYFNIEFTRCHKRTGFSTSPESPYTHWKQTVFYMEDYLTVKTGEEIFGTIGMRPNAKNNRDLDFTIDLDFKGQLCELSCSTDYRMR
TCR-CD3 inh: inhibitors of human TCR-CD3 interaction, primary screen, biochemical, fluorescence, TAMRA-labeled TCR probe | T-cell receptor (TCR) | inhibition, % at 9.4 µM | 360,000 tested, 0.37% active; in the data active means inhibition above about 19%;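 further: recombinant mutant TCR 2C K166C tagged with TAMRA read by polarization; 0% = receptor in buffer alone and 100% = receptor with positive control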
PAD4 FP inh: human PAD4 inhibitors, primary screen, biochemical, fluorescence polarization, 1536-well format. Protein-arginine deiminase type-4 (Homo sapiens), Q9UM07. recombinant PAD4, RCA probe fluorescence polarization. inhibition, % at 6.36 µM. 330,000 tested, 0.41% active. AID 485272, 2010;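 active means percent inhibition above a cutoff equal to the mean of all tested compounds plus 3 SD, cut at about 15% in these data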;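 further: 0% = PAD4 with RCA probe and DMSO and 100% = probe without PAD4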
Fam108B inh: mouse Fam108B serine hydrolase inhibitors, primary screen, counter-screen for RBBP9 inhibitor project, biochemical, fluorescence polarization | recombinant Fam108B, FP-Rh probe fluorescence polarization | inhibition, % at 9.51 µM | 300,000 tested, 0.33% active | AID 1947, 2009;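 active means inhibition above the screen mean inhibition plus 3 SD, computed separately per campaign, cut at about 18% in these data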;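 further: inhibitors lower polarization as less probe binds the enzyme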
SIAE primary: human SIAE inhibitors, primary screen, biochemical, fluorescence polarization, FP-Rh probe, 1536-well HTS. Sialate O-acetylesterase (Homo sapiens), Q9HAT2. inhibition, % at 9.66 µM. 370,000 tested, 0.69% active. SIAE FP-Rh probe binding;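 active means inhibition above a cutoff: mean of compounds within the control limits plus 3 SD of those, cut at about 17% in these data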;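 further: 0% = plate median of compound wells and 100% = probe without SIAE protein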
PME-1 inh: PME-1 inhibitors via competitive probe labeling, primary screen, biochemical, fluorescence polarization, FP-Rh probe, HTS | AID 2130, 2009 | 320,000 tested, 0.53% active | inhibition, % at 5.9 µM | recombinant PME-1 | Protein phosphatase methylesterase 1 (Homo sapiens), Q9Y570;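 active means inhibition above the campaign mean of all compounds plus 3 SD, cut at about 26% in these data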;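 further: competitive labeling of PME-1 active site by serine hydrolase directed probe; 0% = PME-1 with DMSO and 100% = wells lacking PME-1 enzyme; inhibitors block probe labeling so polarization falls and inhibition rises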
PAD4 confirm: human PAD4 inhibitors, confirmation, biochemical, fluorescence polarization | inhibition, % at 6.36 µM | shares compounds with PAD4 FP inh | 1,200 tested, 28% active | recombinant PAD4, RCA probe fluorescence polarization;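 active means mean inhibition across replicates above the hit cutoff set by the earlier primary screen, cut at about 15% in these data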;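 further: inhibitors block active-site labeling by the probe so polarization falls; 0% = PAD4 with probe and DMSO and 100% = probe without PAD4 enzyme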
* = called active by the depositor; . = no result given. Most compounds without a hit are left out; they make up all but 2.6% or so of the library.

SMILES | PRMT1 FP inh | TCR-CD3 inh | PAD4 FP inh | Fam108B inh | SIAE primary | PME-1 inh | PAD4 confirm
O=C(NCc1nnc(SCC(=O)N2CCCC2)o1)c1ccco1 | 3 | -5 | -6 | -3 | -3 | 2 | .
Cc1ccccc1NC(=O)NC1(C(=O)N2CCOCC2)CCCCC1 | 0 | -6 | -4 | -4 | -1 | 0 | .
Oc1ccc(/C=N/Nc2cc(N3CCCC3)nc(N3CCCC3)n2)cc1 | -3 | -3 | -6 | 1 | 13 | 12 | .
C(=Nc1cccc2c(N=Cc3ccco3)cccc12)c1ccco1 | . | . | 62* | 10 | . | 6 | 9
CCOC(=O)c1c(C)oc2c1c(CN1CCN(C(=O)OCC)CC1)c(O)c1ccccc12 | 12 | 7 | -2 | 7 | 12 | 11 | .
Cc1ccc(S(=O)(=O)N2CCCC2=O)c(C)c1N(C)S(C)(=O)=O | -1 | 10 | 16* | 1 | -6 | -2 | 4
COc1cccc(NC(=O)c2ccccc2-c2ccccc2C(=O)O)c1 | -2 | 0 | 18* | 5 | 9 | 2 | 0
CCOP(=O)(OCC)C(NC(=O)Nc1ccc(C)cc1)C(N)=O (stereo not given) | -6 | 2 | 3 | -2 | -2 | -7 | .
CC(=O)c1cccc(-c2ccc3c(=O)[nH]c(Nc4ccccc4)cc3c2)c1 | 0 | 6 | -7 | 16 | -18 | 21 | .
O=C1C=C(O)c2cccc(O)c2C1=O | 25* | 5 | 16* | 3 | 12 | 14 | 4
Cc1ccc(C=Nc2cccnc2N)cc1 | . | . | 15* | -2 | . | 4 | 5
O=C(CN1CCN(c2nc(-c3ccccc3)cs2)CC1)Nc1ccc(Cl)c(Cl)c1 | -5 | . | . | . | 4 | . | .
C=CCN1C(=O)[C@@H](CC(=O)N2CCC(c3ccccc3)CC2)[C@]2(C(=O)OC)CCCCC=C12 | -3 | . | . | . | 3 | . | .
CCC[C@H]1[C@@H](NC(=O)Nc2ccc3c(c2)OCO3)CC[C@@]23CCCN2C(=O)CCC[C@@H]13 | -2 | . | . | . | 3 | . | .
Cn1c(O)c(C=Nc2ccc(N3CCOCC3)cc2)c(=O)n(C)c1=S | -1 | -10 | . | . | 0 | . | .
Cc1ccc(NC(=O)Nc2ccccc2)cc1[N+](=O)[O-] | 1 | 2 | 1 | 2 | 0 | -5 | .
S=C(Nc1ccccc1Cl)Nc1ccc(Cl)cc1Cl | -3 | -1 | -2 | 2 | 0 | -2 | .
CS(=O)(=O)c1cccc(C(=O)NCc2ccccc2)c1 | 11 | 0 | 35* | 0 | 5 | 1 | 5
Cc1ccc(S(=O)(=O)CCSc2cccc(C(=O)Nc3ccccc3C(=O)O)c2)cc1 | 77* | 5 | 19* | -7 | -32 | 36* | 36*
O=C(CSc1nnc(-c2ccccc2)n1Cc1ccccc1)N1CCOCC1 | -1 | 3 | 10 | -7 | 2 | 1 | .
CCN(CC)C(=O)CC[C@H]1CC[C@]2(CCCN(Cc3cccc4ccccc34)C2)O1 | 1 | . | . | . | 2 | . | .
O=C(CSc1nncc2ccccc12)N1CCCCC1 | 2 | 5 | 17* | 0 | 3 | -10 | 4
Cc1ccc(NC(=O)C(C)N2CCOCC2)c(C(=O)c2ccccc2)c1 (stereo not given) | -1 | 6 | 40* | 3 | 1 | -3 | 2
CS(=O)(=O)c1ccc(Cl)c(NC(=O)c2cccc(Br)c2)c1 | -1 | -4 | 2 | 0 | 2 | 2 | .
O=C1c2ccccc2C(=O)c2c1cccc2N1CCCC1 | 14 | -22 | 28* | 13 | 0 | 22 | 1
SMILES | PRMT1 FP inh | TCR-CD3 inh | PAD4 FP inh | Fam108B inh | SIAE primary | PME-1 inh | PAD4 confirm
CN(CCO)c1nc(N)c2c(N)nc3c(c2c1C#N)CC(=O)N3C1CCCC1 | . | . | 16* | 13 | . | 6 | 3
CCOC(=O)C1CCN(c2nc3ccccc3nc2C(C#N)C(=O)OC(C)C)CC1 (stereo not given) | -1 | -3 | 17* | -2 | 5 | -9 | -13
COc1cc(-c2nc3c4ccccc4nc(=S)n3[nH]2)cc(OC)c1OC | -8 | 0 | 16* | 4 | -8 | 26 | 25*
CCS(=O)(=O)NCc1ccc2c(c1)cc(C)n2C | 0 | 13 | -4 | 3 | -5 | 5 | .
CC1=C(C#N)C(=O)OC(C)(C)C1 | 20 | 8 | 47* | 12 | 4 | 14 | 15*
Cc1ccc(N(CC(=O)Nc2ccc(C)cn2)S(=O)(=O)c2c(C)nn(C)c2C)cc1 | -2 | 5 | 49* | 16 | -5 | 6 | -6
COc1cccc(O[C@H]2C=C[C@@H](c3ccccc3)O[C@@H]2CO)c1 | 2 | . | . | . | -1 | . | .
Cc1cc(O)c(C=Nc2ccc(N3CCOCC3)cc2)c(C)c1Cl | 6 | -7 | 28* | -7 | 4 | 0 | 2
Cc1ccc(C)c(NC(=O)[C@@H]2CCCN2S(=O)(=O)c2cccc3cccnc23)c1 | -1 | . | . | . | -4 | . | .
Cc1ccc(CSc2nnc(-c3cccs3)o2)cc1C | -4 | . | . | . | -4 | . | .
c1coc(-c2nnc3n2N=C(c2ccc4c(c2)OCO4)CS3)c1 | 2 | . | . | . | 3 | . | .
COc1cc(SC#N)ccc1N=Cc1c(C)[nH]n(-c2cccc3ccccc23)c1=O | . | . | 31* | 8 | . | 1 | 46*
CC(=O)COc1ccc2c(C)c(-c3ccccc3)c(=O)oc2c1 | 1 | 0 | 23* | 1 | -6 | 0 | -4
CCOc1cc(CNc2ccc(N(C)C)cc2)cc(Br)c1OCC(=O)NC(C)(C)C | -1 | -5 | 23* | 3 | -1 | 9 | 0
COCC1=C(C(=O)OC(C)OC(=O)OC(C)C)N2C(=O)[C@@H](NC(=O)/C(=N\OC)c3csc(N)n3)[C@H]2SC1 (stereo not given in full) | -3 | 4 | 0 | 1 | -1 | -3 | .
Oc1ccccc1N=N/C(=N/Nc1ccccc1O)c1ccccc1 | 4 | 0 | 3 | 11 | 4 | 5 | .

Screening data from PubChem.
